HT1080 IDH1KD tx: qHTS for induction of synthetic lethality in tumor cells producing 2HG: qHTS for the HT-1080-IDH1KD cell line; hit rate 2% among 360,000; Potency, µM (highest dose often 46.1 µM), without a hit: at the highest dose activity, negative = toxicity, actives largely listed as cytotoxic; HT-1080 IDH1 knockdown viability, ATP luminescence, 48 h;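 further: potency means the concentration at half of the fitted maximal effect; 0% = DMSO wells and -100% = cell-free medium wells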
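Viability of IDH1-knockdown HT-1080 fibrosarcoma cells was assessed by CellTiter-Glo after 48 h at 37 °C with titrated compound; concentration-effect curves were classified by fit quality and response size.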
TDP1 cell CPT: qHTS for Inhibitors of human tyrosyl-DNA phosphodiesterase 1 (TDP1): qHTS in cells in presence of CPT; Potency, µM (doses to about 46.2 µM), for the others: top-dose activity change, negative = growth inhibition, most hits filed as inhibitors; hit rate 12% among 420,000; AID 686979, 2013; chicken DT40 Tdp1-/-;hTDP1 cells + 20 nM CPT, ATP luminescence, 48 h; further: potency means the concentration at half of the fitted maximal effect; nearly all actives have a fitted effect of over 55% in size
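Cell growth measured by CellTiter-Glo luminescence after a minimum 48 h, 37 C compound exposure with 20 nM CPT in Tdp1-knockout DT40 cells stably expressing hTDP1, seeded 400/well; qHTS titration format.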
TDP1 cell noCPT: qHTS for Inhibitors of human tyrosyl-DNA phosphodiesterase 1 (TDP1): qHTS in cells in absence of CPT; hit rate 15% among 420,000; DT40 Tdp1-/- hTDP1 cells, no CPT, ATP luminescence, 48 h; Potency, µM (series often up to 46.2 µM), for the others: at the highest dose activity change, negative = growth inhibition, usual class: inhibitors; further: potency means the concentration at half of the fitted maximal effect; nearly all actives have a fitted effect of over 55% in size
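No-CPT arm: Tdp1-/-;hTDP1 DT40 cells (400/well) plus compounds, incubated ≥48 hr at 37 °C. Readout CellTiter-Glo luminescence.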
IL-1B inflam inh: qHTS for Inhibitors of Inflammasome Signaling: IL-1-beta AlphaLISA Primary Screen; THP-1 LPS/ATP IL-1B secretion, AlphaLISA, 16 h; hits give low values; activity change, % at 57.5 µM; hit rate 4.7% among 360,000; in the data active means activity change below about -50%; inconclusive means mostly about -30% to -49%
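Secreted IL-1B measured by AlphaLISA bead assay after 16 h compound exposure of THP-1 cells; compounds (final up to 57.5 uM) added 1 h before LPS (250 ng/mL) and ATP (1.25 mM) stimulation; lower signal means less secretion.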
uPA surface inh: qHTS for Inhibitors of Cell Surface uPA Generation; cell surface uPA generation assay, qHTS; Potency, µM (titrated, usually from 38.3 µM), inactives show at the top dose activity change, negative = inhibition, most hits filed as inhibitors; hit rate 0.31% among 330,000; AID 540303, 2011; active means well fitted inhibition curve with a large enough effect; inconclusive means small, poorly fitted or top-dose-only effect; inactive means no such curve, though single readings can be large or run the other way; tested in mouse RAW 264.7 cells; further: potency means the concentration at half of the fitted maximal effect; nearly all actives have a fitted effect of over 55% in size
HT1080NT lethal: qHTS for induction of synthetic lethality in tumor cells producing 2HG: qHTS for the HT-1080-NT fibrosarcoma cell line | Potency, µM (series often up to 46.1 µM), inactives show top-dose activity, negative = less viability, actives largely listed as cytotoxic | hit rate 1.6% among 360,000 | HT-1080-NT fibrosarcoma viability, CellTiter-Glo ATP luminescence, 48 h;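 further: NT is the 2HG producing partner of a matched IDH1 knockdown line; potency means the concentration at half of the fitted maximal effect; 0% = DMSO-treated cells and -100% = media-only wells without cells; nearly all actives have a fitted effect of over 55% in size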
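Fibrosarcoma NT cells, 750 per well in 5% FBS RPMI, were exposed to compound for 48 hours. Viability: CellTiter-Glo luminescence.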
* hit, by the source's call; ? = inconclusive; / = not tested or not shown; [ ] = dose if it differs, or a comment. Compounds with a hit are over-represented: about 19% of the library has one in this group of screens. Unless noted, the call rests on the fitted dose curve; in most records, active means well fitted curve in the direction sought with a large enough effect; inconclusive means small, poorly fitted or top-dose-only effect, or another doubt; inactive means no such curve, though single readings can be large; an effect the other way counts as inactive or inconclusive. Unless noted, on the % scale 0 is the no-effect control and ±100 the full control effect.

SMILES | HT1080 IDH1KD tx | TDP1 cell CPT | TDP1 cell noCPT | IL-1B inflam inh | uPA surface inh | HT1080NT lethal
CC(C)(C)NCc1cc(Br)ccc1OCc1cccs1 | -11% | ? | ? | -59* | -2% | -22%
CC(=O)c1c(C)[nH]c(C(=O)CN2CCN(S(=O)(=O)c3ccc(C(C)C)cc3)CC2)c1C | -10% | 15µM* | 10µM* | 2 | -10% | -6%
COc1ccccc1CNC(=O)N1CCN(c2ccccc2C)CC1 | -14% | -20% | ? | 10 | 0% | 0%
COc1ccc(CCNC(=O)c2cc3c(=O)n4ccccc4nc3n(CC3CCCO3)c2=N)cc1 (configuration not stated) | 4% | 21µM* | 26µM* | -10 | -2% | 2%
Cc1ccccc1Nc1c(-c2cccnc2)nc2ccc(Br)cn12 | 0% | 15µM* | ? | ? | -18% | -1%
Cc1cccc(C(C)C)c1NC(=O)Cn1c(=O)oc2cc(S(=O)(=O)N3CCCC3)ccc21 | / | 18µM* | 15µM* | / | / | /
CCOc1ccccc1N(CC(=O)NC(C)(C)C)C(=O)CCC(=O)Nc1nccs1 | 10% | 5% | -1% | -6 | 6% | 2%
CS(=O)(=O)NCCSc1cc(C(F)(F)F)nc2ccccc12 | -12% | 8% | ? | / | -14% | 1%
Cc1nn(Cc2ccc(Cl)cc2)c(C)c1NC(=O)c1cc(-c2ccco2)on1 | ? | 13µM* | 23µM* | 40 | -20% | -30%
CN(C)c1ccc(C(=O)N2CCCC(Cn3cc(C(=O)N4CCCC4)nn3)C2)cc1 (configuration not stated) | / | 1% | -11% | / | / | /
CCCC(=O)NC(Nc1c(C)n(C)n(-c2ccccc2)c1=O)C(Cl)(Cl)Cl (configuration not stated) | 13% | -1% | -24% | 0 | -1% | 8%
CC(C)(C)CC(=O)NC1CC(=O)N(c2ccc3c(c2)OCCO3)C1 (configuration not stated) | / | 7% | -7% | / | / | /
CC(C)c1nc2oc3c(NCC4CCCO4)ncnc3c2c2c1COC(C)(C)C2 (configuration not stated) | -2% | ? | 15µM* | 0 | -1% | 1%
Cc1c(C(=O)N/N=C/c2cccs2)nc2ccccn12 | 21% | -5% | ? | 8 | 2% | 10%
CCC(C)N(C(=O)c1csnn1)C(C(=O)NCc1ccc(F)cc1)c1ccccc1F (configuration not stated) | 29% | -28% | ? | -4 | -3% | 21%
Cn1c(-c2ccncc2)nc2cc(C(=O)N3CCCC3c3nccs3)cc(NC(=O)C3CCC3)c21 (configuration not stated) | / | -12%[9.04 µM] | -15% | / | / | /
Cc1ccc(-c2nc3ccc(C)cn3c2Cc2cccc(F)c2)cc1 | ? | ? | ? | -24 | / | ?
CCN(CC)S(=O)(=O)c1cc(NC(=O)c2ccc(-n3cncn3)c([N+](=O)[O-])c2)ccc1C | -19% | ? | 23µM* | -23 | -9% | -16%
O=C(CCC(=O)N1CCN(c2ccccc2F)CC1)N1CCN(c2ccc(F)cc2)CC1 | -24% | ? | 16µM* | 9 | -1% | -1%
CCN(CC)c1ccc(/C=N/n2c(C)nc3ccccc3c2=O)cc1 | 0% | ? | ? | -29 | 0% | -1%
Cc1ccc2cccc(NS(=O)(=O)c3ccccc3)c2n1 | ? | ? | 21µM* | 37 | -10% | ?
COc1ccc(CNC(=O)c2cccc3c(-c4cccc(C(N)=O)c4)coc23)cc1OC | 5.8µM* | 3.7µM* | 5.2µM* | 52 | / | ?
Cc1[nH]nc2nc(SCC(=O)NC3CCCCC3)n(-c3ccc(Br)cc3)c(=N)c12 | ? | 8.2µM* | 6.5µM* | 51 | -16% | -4%
Cc1ccc(CN2CCCC2(C)C(=O)NC(C)C)cc1 (configuration not stated) | 21% | ? | ? | 30 | / | 11%
